Rows were chosen to be rich in hits. Some 3.3% of all compounds tested hit in one or more screens of this group.
Jurkat NFkB inh = inhibitors of the PMA/ionomycin-induced NF-kB reporter in Jurkat cells. PMA/ionomycin-induced NF-kB luciferase reporter, luminescence. inhibition, % at 4 µM. 0.53% of 330,000 active. AID 435003; in the data active means inhibition above about 50%
esBAF inh = SWI/SNF esBAF complex inhibition | mouse ES cells, Bmi1-luciferase knock-in reporter, 24 h; 100% = twice the neutral-well signal | reporter increase, % at 12.5 µM | 2% of 350,000 active | AID 602393; in the data active means activation above about 40%;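 further: 0% = median of the plate's neutral control wells and 100% = double that signal; a rise in the Bmi1 reporter signal indicates esBAF inhibition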
Gli-Sufu antag = antagonists of Gli-Sufu signaling; Sufu-KO-LIGHT fibroblasts, Gli luciferase reporter luminescence; inhibition, % at 5 µM; 0.74% of 340,000 active; AID 588413;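 active means inhibition above about 55%, limit read from the data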;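 further: 0% = DMSO-treated cells and 100% = wells with medium but no cells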
SMARCA2 activ = SMARCA2 function activation, primary screen; MG213 cells, MMTV-luciferase reporter, dexamethasone, overnight; AID 652017; 1% of 370,000 active; activation, % at 9.1 µM; in the data active means activation above about 7.8%;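 further: 0% = vehicle wells and 100% = reference activator wells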
697 NFkB inh = inhibitors of the PMA/ionomycin-induced NF-kB reporter in 697 B cells; 0.33% of 330,000 active; inhibition, % at 4 µM; 697 B-cell NF-kB luciferase reporter, 16 h; AID 435022; in the data active means inhibition above about 35%
* = called active by the depositor; x = not tested or not shown.

SMILES | Jurkat NFkB inh | esBAF inh | Gli-Sufu antag | SMARCA2 activ | 697 NFkB inh
Cc1cccc(CS(=O)(=O)c2ncc(Cl)c(C(=O)Nc3c(C)cccc3C)n2)c1 | 27 | -7 | 27 | -13 | -50
Cc1cc(-c2nc3cccnc3s2)ccc1NS(=O)(=O)c1cccs1 | -108 | 45* | -36 | 5 | -139
Cc1ccc(-n2c(-c3cc(C)n(C)n3)n[nH]c2=S)cc1 | -10 | -7 | 4 | 4 | 7
CC1C(O)=C(c2nc3ccccc3[nH]2)C(=N)N1c1ccccc1 (stereo not given) | -20 | 48* | -24 | 2 | -5
CN1C(=O)c2cc(NC(=O)c3cccs3)ccc2OC[C@@H]2O[C@@H](CC(=O)NCC(F)(F)F)CC[C@H]21 | x | 3 | x | x | x
Nc1cc(Cl)ccc1C(=O)OCC(=O)N1CCCCCC1 | -67 | 53* | -8 | 4 | -3
CCOC(=O)c1sc(Nc2ccc(Br)cc2)nc1C | -17 | x | -12 | 2 | -14
CCN1[C@H](C(=O)NC2CCC2)[C@@H](CO)[C@@H]2Cn3c(ccc(-c4ccc(OC)cc4)c3=O)[C@@H]21 | x | 4 | x | x | x
Cc1cc(C)n2nc(C(=O)Nc3ccc4c(c3)CCC4)nc2n1 | -52 | 56* | x | 0 | -25
Cc1ccc(C(C)C)c(OCC(O)CN2CCc3ccccc3C2)c1 (stereo not given) | 0 | -19 | 42 | -3 | -14
COc1ccc(S(=O)(=O)Nc2ccc3c(c2)C(=O)N([C@@H](C)CO)C[C@H](C)[C@H](CN(C)S(=O)(=O)c2cccs2)OCCCC[C@H](C)O3)cc1 | x | 4 | x | x | x
CCn1c(O)c(/C=C2\C=Nc3ccccc32)sc1=O | -113 | 77* | -14 | 6 | -148
CCN1/C(=C/C=C/C=C/c2sc3ccccc3[n+]2CC)Sc2ccccc21 | 33 | x | x | x | -7
COc1ccc(OCc2cc(C(=O)N(C)Cc3cc(C)no3)no2)c(Cl)c1 | -93 | 48* | -80 | 5 | -103
COc1ccc(S(=O)(=O)Nc2ccc(Cc3ccncc3)cc2)cc1OC | 25 | 10 | 15 | -5 | -12
C[C@@H]1CCCCO[C@H](CN(C)C(=O)NC2CCCCC2)[C@@H](C)CN([C@@H](C)CO)C(=O)c2cc(NC(=O)Nc3ccc(C(F)(F)F)cc3)ccc2O1 | x | -13 | x | x | x
Cc1cccc(-c2nnc3sc(-c4ccccc4)nn23)c1 | -38 | 42* | -24 | 0 | -42
O=C(Cc1ccccc1)Nc1nc2ccccc2s1 | -32 | 50* | -34 | 6 | -29
O=[N+]([O-])c1ccc(NN=Cc2ccccc2O)nc1 | x | -48 | 22 | -3 | x
O=C(Nc1ccc(N2CCCCC2)cc1)c1cccnc1 | -35 | 62* | -1 | 4 | -46
COC(=O)C[C@@H]1C[C@H]2c3cc(NC(=O)C4CCC4)ccc3O[C@H]2[C@H](CO)O1 | x | -1 | x | x | x
CC(C)NC(=O)N(C)C[C@@H]1Oc2ccc(NS(=O)(=O)c3ccc(Cl)cc3)cc2C(=O)N([C@@H](C)CO)C[C@H]1C | x | -1 | x | x | x
CCN(CC)C(=S)SCC(=O)c1ccc(Br)cc1 | -39 | 83* | -41 | 0 | -38
c1cnc(SCCCOc2ccc3ccccc3c2)nc1 | -43 | 38 | -33 | 0 | 10
O=C(Cc1ccccc1)N1CCC(c2ccccc2)C1 (stereo not given) | -2 | 46* | -8 | 7 | -4
SMILES | Jurkat NFkB inh | esBAF inh | Gli-Sufu antag | SMARCA2 activ | 697 NFkB inh
C[C@@H]1CCCCO[C@H](CN(C)C(=O)Cc2ccccc2)[C@@H](C)CN([C@@H](C)CO)C(=O)c2cc(NS(=O)(=O)c3ccccc3)ccc2O1 | x | 2 | x | x | x
Cc1ccc(C(=O)N2CCc3ccccc32)cc1 | -31 | 51* | -44 | 4 | -25
CCCc1cc(C(=O)Nc2cc(Br)ccc2O)no1 | -16 | 57* | 8 | 2 | -113
CCn1c(CNC(C)=O)nnc1SCC(=O)c1ccc(Br)cc1 | 14 | -3 | 2 | 2 | 20
CCc1sc(C(=O)Nc2ncccc2C)cc1C | -16 | 54* | -17 | -2 | -5
Nc1c(C(=O)N2CCCCC2)sc2nc3c(cc12)CCCC3 | -4 | 54* | 7 | 5 | 13
C/C(=N/NC(=O)c1ccc(Br)o1)c1cccc(NC(=O)c2ccc(F)cc2)c1 | -16 | 12 | -13 | 7 | 21
Nc1nc(Nc2ccccc2F)nc(N2CCCC2)c1[N+](=O)[O-] | -13 | 70* | -63 | 2 | -71
S=C(NCCSCc1ccc(Cl)cc1Cl)Nc1ccccc1 | 16 | -2 | -2 | -3 | 22
Sc1oc(-c2ccccc2)cc1C=Nc1ccccc1 | -22 | 85* | -35 | 2 | -12
C[C@@H]1CCCCO[C@@H](CN(C)S(=O)(=O)c2ccccc2)[C@H](C)CN([C@H](C)CO)C(=O)c2cc(NC(=O)Nc3cccc4ccccc34)ccc2O1 | x | 5 | x | x | x

Bioassay records (PubChem BioAssay)
